Source: PubChem BioAssay
The source made the active and inactive calls.

Assays:
[1] = binders of probe aFSTL3 on microarray, primary screen, stem cell growth factor project, biochemical, small-molecule microarray, fluorescence 635/667 (AID 1064); conditions: higher = more signal;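 also: measures binding of the biotinylated anti-FSTL3 antibody to printed compounds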
[2] = binders from COS7 lysate, DM2A8 probe, primary screen, torsin A project, cell lysate, small-molecule microarray, fluorescence 635/667 (AID 1065); conditions: higher = more signal, COS7 lysate expressing mutant human TOR1A
[3] = binders of probe aFGF2 on microarray, primary screen, stem cell growth factor project, biochemical, small-molecule microarray, fluorescence 635/667 (AID 1067); conditions: higher = more signal;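 also: measures binding of biotinylated aFGF2 protein to printed compounds on slides; z-score merges feature fluorescence and signal-to-noise across triplicate slides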
[4] = binders of probe aFGF10 on microarray, primary screen, stem cell growth factor project, biochemical, small-molecule microarray, fluorescence 635/667 (AID 1071); conditions: higher = more signal;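 also: score merges 667 nm spot intensity and signal to noise from triplicate slides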
[5] = target: Neurogenic locus notch homolog protein 2 (Homo sapiens) (UniProt Q04721); experiment: Notch2 binders on small-molecule microarrays, primary screen, biochemical, small-molecule microarray, 635 nm fluorescence, stem cell growth factors (AID 1073); conditions: Notch2 binding, higher = more signal
[6] = target: Pro-neuregulin-1, membrane-bound isoform (Homo sapiens) (UniProt Q02297); experiment: NRG1 binders on small-molecule microarrays, primary screen, psychiatric disease protein project, biochemical, small-molecule microarray, fluorescence 635/667 (AID 1075); conditions: NRG1 binding, 635 nm fluorescence, higher = more signal;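 also: score combines 667 nm spot fluorescence with signal to noise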
[7] = tested on: Neuregulin-1 EGF-like domain; experiment: binders of neuregulin-1 EGF-like domain, primary screen, biochemical, small-molecule microarray, 635 nm fluorescence (AID 1081); conditions: small-molecule microarray binding, higher = more signal;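 also: binding of the protein to compounds printed on small-molecule microarray slides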
[8] = FRG1 promoter luciferase signal modulators, primary screen, FRG1 inhibition for FSHD, cell-based, C2C12 myotubes, firefly/Renilla luciferase, luminescence (AID 1084); conditions: higher = more signal, called active from +8 up or from −8 down
[9] = binders of probe aFST on microarray, primary screen, stem cell growth factor project, biochemical, small-molecule microarray, fluorescence 635/667 (AID 1086); conditions: higher = more signal;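 also: score merges 667 nm fluorescence with signal-to-noise of each printed compound spot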
[10] = binders of probe aHhip on microarray, primary screen, stem cell growth factor project, biochemical, small-molecule microarray, fluorescence 635/667 (AID 1087); conditions: higher = more signal;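 also: score merges spot fluorescence at 667nm with spot signal to noise ratio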
[11] = tested on: PRMT1 (protein arginine N-methyltransferase 1); experiment: PRMT1 binders on small-molecule microarrays, primary screen, biochemical, small-molecule microarray, 635 nm fluorescence (AID 1088); conditions: small-molecule microarray binding, higher = more signal;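 also: binding of Prmt1 protein to compounds spotted on small-molecule microarray slides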
[12] = yeast growth modulation, basal conditions, primary screen, YJM789 clinical isolate, OD600, 24 h (AID 1089);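 also: growth of clinical yeast isolate S. cerevisiae YJM 789 seeded 1000 cells per well; test concentration not given here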; conditions: S. cerevisiae YJM789 growth, higher = more signal, called active from +8 up or from −8 down
[13] = fission yeast growth modulation, primary screen, strain 972, OD600, 24 h, no modulator (AID 1090);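 also: basal condition with compound alone and no growth modifier present; test concentration not given here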; conditions: S. pombe 972 growth, higher = more signal, called active from +8 up or from −8 down
[14] = S. cerevisiae growth modulation with rapamycin, primary screen, strain BY4716, OD600, 96 h (AID 1091); conditions: higher = more signal, called active from +8 up or from −8 down; also: test concentration not given here
[15] = target: Torsin-1A-interacting protein 2 (Homo sapiens) (UniProt Q8NFQ8); experiment: LULL1 binders on small-molecule microarray, primary screen, cell lysate, human LULL1 lysate, 635/667 nm fluorescence (AID 1092); conditions: hLULL1 lysate binding, 635 nm fluorescence, higher = more signal;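 also: probe is lysate of COS7 cells overexpressing human LULL1; score merges per-feature 667 nm fluorescence with signal-to-noise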
[16] = E. coli growth modulation, two-sided OD650, primary screen, E. coli filamentation project, strain DRC41, 24 h (AID 1093); conditions: OD650, 24 h, higher = more signal, called active from +8 up or from −8 down;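 also: MC1000 strain lacking acrAB efflux and sulA so SOS filamentation is blocked; test concentration not given here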
[17] = small-molecule microarray binders of probe aLefty2, primary screen, biochemical, biotinylated probe, 635/667 nm fluorescence (AID 1094); conditions: higher = more signal;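 also: score merges spot fluorescence near 667 nm with spot signal-to-noise ratio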
[18] = tested on: Noggin (protein binding on small-molecule microarray); experiment: Noggin binders on small-molecule microarray, primary screen, biochemical, 635/667 nm fluorescence (AID 1095); conditions: 635 nm fluorescence, higher = more signal;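 also: score merges 667 nm feature fluorescence with signal to noise over triplicate slides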
[19] = target: Neurogenic locus notch homolog protein 3 (Homo sapiens) (UniProt Q9UM47); experiment: NOTCH3 binders on small-molecule microarray, primary screen, biochemical, 635/667 nm fluorescence (AID 1096); conditions: NOTCH3 binding, 635 nm fluorescence, higher = more signal
[20] = small-molecule microarray binders of probe aEGFR, primary screen, biochemical, biotinylated probe, 635/667 nm fluorescence (AID 1097); conditions: higher = more signal;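 also: probe is a biotinylated anti-EGFR antibody binding compounds printed on slides; score combines fluorescence near 667 nm and signal to noise of each spot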

Sequence of Torsin-1A-interacting protein 2 (Homo sapiens) (Q8NFQ8 whole entry, looked up): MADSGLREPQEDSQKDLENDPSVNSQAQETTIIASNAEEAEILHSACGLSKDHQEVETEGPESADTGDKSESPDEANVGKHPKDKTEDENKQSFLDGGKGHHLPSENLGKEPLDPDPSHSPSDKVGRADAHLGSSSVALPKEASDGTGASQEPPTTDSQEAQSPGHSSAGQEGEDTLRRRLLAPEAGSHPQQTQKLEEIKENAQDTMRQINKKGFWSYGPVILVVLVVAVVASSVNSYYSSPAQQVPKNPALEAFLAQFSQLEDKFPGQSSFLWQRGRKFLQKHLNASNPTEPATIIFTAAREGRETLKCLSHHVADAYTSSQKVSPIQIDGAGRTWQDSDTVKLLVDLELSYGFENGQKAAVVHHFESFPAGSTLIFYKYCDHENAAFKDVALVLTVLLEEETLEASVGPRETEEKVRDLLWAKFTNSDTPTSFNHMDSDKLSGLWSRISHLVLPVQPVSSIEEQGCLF
Sequence of Neurogenic locus notch homolog protein 2 (Homo sapiens) (Q04721 whole entry, looked up, canonical isoform): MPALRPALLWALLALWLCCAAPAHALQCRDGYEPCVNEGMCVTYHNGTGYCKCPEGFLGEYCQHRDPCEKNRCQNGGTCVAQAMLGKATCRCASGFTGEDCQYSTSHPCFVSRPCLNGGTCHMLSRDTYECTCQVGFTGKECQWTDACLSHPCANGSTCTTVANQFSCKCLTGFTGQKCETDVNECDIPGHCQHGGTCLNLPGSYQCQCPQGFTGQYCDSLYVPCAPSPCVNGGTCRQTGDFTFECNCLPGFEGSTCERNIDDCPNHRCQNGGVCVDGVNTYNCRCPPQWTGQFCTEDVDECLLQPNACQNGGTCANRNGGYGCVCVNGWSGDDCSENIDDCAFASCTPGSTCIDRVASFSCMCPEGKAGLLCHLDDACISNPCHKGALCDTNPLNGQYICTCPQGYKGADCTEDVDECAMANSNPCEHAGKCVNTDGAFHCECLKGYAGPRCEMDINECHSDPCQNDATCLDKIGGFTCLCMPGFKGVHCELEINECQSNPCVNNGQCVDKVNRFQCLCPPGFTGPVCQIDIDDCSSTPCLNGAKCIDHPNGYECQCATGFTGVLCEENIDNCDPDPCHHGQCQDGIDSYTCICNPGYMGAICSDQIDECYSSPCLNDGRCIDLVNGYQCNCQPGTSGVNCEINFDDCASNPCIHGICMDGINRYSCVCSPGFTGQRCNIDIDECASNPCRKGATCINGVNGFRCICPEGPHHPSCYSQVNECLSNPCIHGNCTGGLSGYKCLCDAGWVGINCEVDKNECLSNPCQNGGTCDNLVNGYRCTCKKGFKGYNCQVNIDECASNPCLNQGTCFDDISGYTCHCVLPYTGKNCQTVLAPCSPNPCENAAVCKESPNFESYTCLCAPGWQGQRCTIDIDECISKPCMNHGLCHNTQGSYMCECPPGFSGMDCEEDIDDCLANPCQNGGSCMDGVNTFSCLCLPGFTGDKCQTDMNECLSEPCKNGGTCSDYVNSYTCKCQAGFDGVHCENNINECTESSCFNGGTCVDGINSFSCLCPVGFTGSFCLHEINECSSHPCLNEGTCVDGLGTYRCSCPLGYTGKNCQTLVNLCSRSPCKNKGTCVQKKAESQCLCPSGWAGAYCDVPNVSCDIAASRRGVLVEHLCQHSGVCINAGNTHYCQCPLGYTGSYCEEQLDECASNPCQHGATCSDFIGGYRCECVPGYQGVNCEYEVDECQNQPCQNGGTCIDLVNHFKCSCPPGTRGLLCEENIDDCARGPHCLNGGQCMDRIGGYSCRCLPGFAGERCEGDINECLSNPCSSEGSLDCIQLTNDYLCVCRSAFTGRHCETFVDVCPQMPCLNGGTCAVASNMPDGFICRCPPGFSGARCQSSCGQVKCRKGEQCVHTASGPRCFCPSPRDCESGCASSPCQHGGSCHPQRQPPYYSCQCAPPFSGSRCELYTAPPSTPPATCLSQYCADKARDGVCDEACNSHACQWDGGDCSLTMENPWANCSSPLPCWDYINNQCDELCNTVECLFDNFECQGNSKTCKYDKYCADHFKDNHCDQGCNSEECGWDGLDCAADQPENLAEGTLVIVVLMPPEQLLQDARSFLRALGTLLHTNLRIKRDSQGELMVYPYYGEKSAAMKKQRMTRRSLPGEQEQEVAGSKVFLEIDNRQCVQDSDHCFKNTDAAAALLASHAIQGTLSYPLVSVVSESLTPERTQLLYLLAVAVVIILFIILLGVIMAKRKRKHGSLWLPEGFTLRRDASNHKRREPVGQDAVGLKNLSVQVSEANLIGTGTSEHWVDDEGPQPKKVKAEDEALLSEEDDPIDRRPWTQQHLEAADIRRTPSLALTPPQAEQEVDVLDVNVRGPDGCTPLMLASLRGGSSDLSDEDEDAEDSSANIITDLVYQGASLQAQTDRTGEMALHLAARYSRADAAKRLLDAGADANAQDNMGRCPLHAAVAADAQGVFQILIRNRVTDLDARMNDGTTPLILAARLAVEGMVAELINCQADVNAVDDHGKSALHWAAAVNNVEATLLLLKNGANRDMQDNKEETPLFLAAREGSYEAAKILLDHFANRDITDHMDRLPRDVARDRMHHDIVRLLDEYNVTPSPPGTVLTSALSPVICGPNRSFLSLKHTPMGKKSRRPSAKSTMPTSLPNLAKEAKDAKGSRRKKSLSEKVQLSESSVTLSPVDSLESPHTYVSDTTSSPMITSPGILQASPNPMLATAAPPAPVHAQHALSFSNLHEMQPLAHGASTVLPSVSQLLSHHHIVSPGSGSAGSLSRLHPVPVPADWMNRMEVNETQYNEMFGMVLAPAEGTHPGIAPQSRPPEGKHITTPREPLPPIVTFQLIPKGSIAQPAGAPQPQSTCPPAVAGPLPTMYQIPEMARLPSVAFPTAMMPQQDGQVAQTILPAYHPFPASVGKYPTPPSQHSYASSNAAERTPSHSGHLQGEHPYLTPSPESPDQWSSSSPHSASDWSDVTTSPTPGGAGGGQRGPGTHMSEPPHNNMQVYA
Sequence of Pro-neuregulin-1, membrane-bound isoform (Homo sapiens) (Q02297 whole entry, looked up, the tested form may be a part, canonical isoform): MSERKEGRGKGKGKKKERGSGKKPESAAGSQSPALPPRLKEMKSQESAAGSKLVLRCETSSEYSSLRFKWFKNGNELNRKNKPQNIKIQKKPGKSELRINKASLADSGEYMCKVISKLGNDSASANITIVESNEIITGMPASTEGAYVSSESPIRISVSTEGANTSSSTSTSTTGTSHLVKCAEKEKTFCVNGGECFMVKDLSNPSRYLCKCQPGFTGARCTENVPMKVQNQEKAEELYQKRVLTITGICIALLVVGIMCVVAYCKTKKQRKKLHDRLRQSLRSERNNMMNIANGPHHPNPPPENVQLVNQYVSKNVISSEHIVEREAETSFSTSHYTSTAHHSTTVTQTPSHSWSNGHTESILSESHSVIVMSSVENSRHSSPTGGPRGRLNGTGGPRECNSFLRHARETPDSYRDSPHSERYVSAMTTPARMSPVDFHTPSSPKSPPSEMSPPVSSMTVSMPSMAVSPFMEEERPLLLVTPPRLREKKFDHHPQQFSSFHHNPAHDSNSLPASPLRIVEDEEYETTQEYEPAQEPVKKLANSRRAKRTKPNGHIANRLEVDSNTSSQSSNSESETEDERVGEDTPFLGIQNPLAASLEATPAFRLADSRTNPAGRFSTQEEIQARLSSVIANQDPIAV

SMILES: CCOC(=O)[C@H](Cc1ccccc1)NC(=O)CCC1CC(OC(=O)NCc2ccc3c(c2)OCO3)CC2(CCCC(COC(=O)NCCC(C)C)O2)O1 (stereo not given in full)
- composite z-score [1]: -0.545
- composite z-score [2]: 0.107
- composite z-score [3]: -0.0193
- composite z-score [4]: 0.755
- composite z-score [5]: 0.523
- composite z-score [6]: 1.41
- composite z-score [7]: 1.06
- z-score [8]: 0.548 (inactive)
- composite z-score [9]: 0.169
- composite z-score [10]: 0.268
- composite z-score [11]: 1.54
- z-score [12]: 0.648 (inactive)
- z-score [13]: -0.29 (inactive)
- z-score [14]: -0.2 (inactive)
- composite z-score [15]: 1.95
- z-score [16]: -0.167 (inactive)
- composite z-score [17]: 0.0224
- composite z-score [18]: 0.614
- composite z-score [19]: 0.671
- composite z-score [20]: -0.068

SMILES: CCC(=O)[C@@]1(O)C(=O)N2C(=C3C(=O)OCC[C@@H]31)N(Cc1ccccc1)C(C)=C(C(=O)OC)[C@H]2c1ccccc1
- composite z-score [1]: -0.268
- composite z-score [2]: 0.364
- composite z-score [3]: -0.167
- composite z-score [4]: 0.342
- composite z-score [5]: 0.355
- composite z-score [6]: -0.13
- composite z-score [7]: 0.0811
- z-score [8]: 0.105 (inactive)
- composite z-score [9]: 0.179
- composite z-score [10]: 0.176
- composite z-score [11]: 0.374
- z-score [12]: 0.725 (inactive)
- z-score [13]: -0.612 (inactive)
- z-score [14]: 0.0739 (inactive)
- composite z-score [15]: 0.399
- z-score [16]: 0.568 (inactive)
- composite z-score [17]: -0.232
- composite z-score [18]: 0.644
- composite z-score [19]: 0.367
- composite z-score [20]: -0.0059

SMILES: C[n+]1ccc(-c2ccc(CO)cc2)cc1
- composite z-score [1]: 0.772
- composite z-score [2]: -0.688
- composite z-score [3]: -0.131
- composite z-score [4]: -0.116
- composite z-score [5]: 1.08
- composite z-score [6]: 0.0728
- composite z-score [7]: 0.0658
- z-score [8]: 0.65 (inactive)
- composite z-score [9]: -0.0846
- composite z-score [10]: 0.0053
- composite z-score [11]: 1.37
- z-score [12]: -1.14 (inactive)
- z-score [13]: -0.902 (inactive)
- z-score [14]: 3.9 (inactive)
- composite z-score [15]: -0.202
- z-score [16]: 0.917 (inactive)
- composite z-score [17]: 0.149
- composite z-score [18]: 0.634
- composite z-score [19]: 1.06
- composite z-score [20]: -0.188

SMILES: CON=Cc1ccc(C(=O)N2[C@H](c3ccc(C)cc3)[C@@H](C)CC[C@H]2C(=O)OC)cc1
- composite z-score [1]: -0.13
- composite z-score [2]: 0.486
- composite z-score [3]: -0.134
- composite z-score [4]: 0.363
- composite z-score [5]: 0.489
- composite z-score [6]: 0.424
- composite z-score [7]: 0.843
- z-score [8]: 0.0346 (inactive)
- composite z-score [9]: 0.267
- composite z-score [10]: -0.236
- composite z-score [11]: 1.17
- z-score [12]: -0.0099 (inactive)
- z-score [13]: -2 (inactive)
- z-score [14]: -0.637 (inactive)
- composite z-score [15]: 1.23
- z-score [16]: 0.823 (inactive)
- composite z-score [17]: -0.293
- composite z-score [18]: 0.292
- composite z-score [19]: 0.772
- composite z-score [20]: -0.262

SMILES: COC(=O)C=CCCc1coc(C=CCNC(=O)OC)n1
- composite z-score [1]: -0.0195
- composite z-score [2]: 0.924
- composite z-score [3]: 0.202
- composite z-score [4]: 0.833
- composite z-score [5]: 0.485
- composite z-score [6]: -0.0679
- composite z-score [7]: 0.492
- z-score [8]: 0.721 (inactive)
- composite z-score [9]: 1.04
- composite z-score [10]: 0.851
- composite z-score [11]: 1.45
- z-score [12]: 0.339 (inactive)
- z-score [13]: 0.255 (inactive)
- z-score [14]: 0.196 (inactive)
- composite z-score [15]: 0.254
- z-score [16]: -1.42 (inactive)
- composite z-score [17]: 0.17
- composite z-score [18]: 1.37
- composite z-score [19]: 1.08
- composite z-score [20]: 0.161

SMILES: CCOC(=O)CCN1C(=O)[C@H]2[C@H]3[C@H](O)[C@H](O)CC(=NNC(=O)OCc4ccccc4)[C@@H]3CC[C@H]2C1=O
- composite z-score [1]: -0.326
- composite z-score [2]: 0.695
- composite z-score [3]: -0.158
- composite z-score [4]: 0.504
- composite z-score [5]: 0.88
- composite z-score [6]: 0.716
- composite z-score [7]: 0.971
- z-score [8]: -0.518 (inactive)
- composite z-score [9]: 0.111
- composite z-score [10]: -0.189
- composite z-score [11]: 1.05
- z-score [12]: -0.662 (inactive)
- z-score [13]: 0.279 (inactive)
- z-score [14]: -0.598 (inactive)
- composite z-score [15]: 0.967
- z-score [16]: 0.826 (inactive)
- composite z-score [17]: -0.23
- composite z-score [18]: 0.713
- composite z-score [19]: 1.01
- composite z-score [20]: -0.0688

SMILES: CC[C@@H](c1ccccc1)n1c(=O)n2n(c1=O)[C@H]1[C@H](O)[C@@H]3O[C@@H]3C(=NOC[C@@H](O)COCc3ccco3)[C@H]1CC2
- composite z-score [1]: -0.437
- composite z-score [2]: 0.615
- composite z-score [3]: -0.116
- composite z-score [4]: 0.25
- composite z-score [5]: -1.17
- composite z-score [6]: -0.552
- composite z-score [7]: 0.727
- z-score [8]: 0.0269 (inactive)
- composite z-score [9]: -0.113
- composite z-score [10]: -0.741
- composite z-score [11]: -0.862
- z-score [12]: -0.697 (inactive)
- z-score [13]: -0.552 (inactive)
- z-score [14]: -0.624 (inactive)
- composite z-score [15]: -1.1
- z-score [16]: 0.568 (inactive)
- composite z-score [17]: -0.215
- composite z-score [18]: 0.0447
- composite z-score [19]: -0.979
- composite z-score [20]: -0.185

SMILES: CC(C)CON=C1C[C@@H](O)[C@@H](O)[C@@H]2[C@@H]3C(=O)N(C4CCCCC4)C(=O)[C@@H]3CC[C@@H]12
- composite z-score [1]: -0.216
- composite z-score [2]: 1.2
- composite z-score [3]: -0.0955
- composite z-score [4]: 0.0675
- composite z-score [5]: -0.0187
- composite z-score [6]: 1.45
- composite z-score [7]: -0.115
- z-score [8]: -0.0468 (inactive)
- composite z-score [9]: -0.0424
- composite z-score [10]: -0.0994
- composite z-score [11]: -0.0785
- z-score [12]: 0.4 (inactive)
- z-score [13]: -0.513 (inactive)
- z-score [14]: 0.423 (inactive)
- composite z-score [15]: 1.64
- z-score [16]: -0.233 (inactive)
- composite z-score [17]: -0.302
- composite z-score [18]: 0.0295
- composite z-score [19]: -0.519
- composite z-score [20]: -0.154

SMILES: CC(C)=NO[C@H](C)c1cn([C@H](CO)Cc2ccccc2)nn1
- composite z-score [1]: -0.125
- composite z-score [2]: 0.364
- composite z-score [3]: -0.0737
- composite z-score [4]: -0.116
- composite z-score [5]: 0.0781
- composite z-score [6]: 0.274
- composite z-score [7]: 0.316
- z-score [8]: -0.266 (inactive)
- composite z-score [9]: 0.0676
- composite z-score [10]: 0.0972
- composite z-score [11]: 0.325
- z-score [12]: -0.43 (inactive)
- z-score [13]: -0.594 (inactive)
- z-score [14]: 0.245 (inactive)
- composite z-score [15]: 1.09
- z-score [16]: 0.208 (inactive)
- composite z-score [17]: -0.166
- composite z-score [18]: -0.0003
- composite z-score [19]: 0.104
- composite z-score [20]: -0.0406

SMILES: CCC=CCCC(OC(=O)c1ccc(Br)cc1)C1=CCCCC1=O (stereo not given)
- composite z-score [1]: 0.122
- composite z-score [2]: 0.333
- composite z-score [3]: 0.543
- composite z-score [4]: -0.0363
- composite z-score [5]: -0.164
- composite z-score [6]: 0.714
- composite z-score [7]: 0.878
- z-score [8]: 0.796 (inactive)
- composite z-score [9]: 0.336
- composite z-score [10]: 0.0826
- composite z-score [11]: 1.33
- z-score [12]: -1.32 (inactive)
- z-score [13]: -5.44 (inactive)
- z-score [14]: -2.98 (inactive)
- composite z-score [15]: 1.35
- z-score [16]: -0.133 (inactive)
- composite z-score [17]: -0.0018
- composite z-score [18]: 0.493
- composite z-score [19]: 0.554
- composite z-score [20]: -0.0187
